# From paper doi:10.1101/2025.08.08.669391
# Key:
# Test in all cases: cross-linking mass spectrometry
# Conditions in all cases: DSSO, not determined
# AIF1L = AIF1L (UniProt Q9BQI0)
# B4GALNT4 = B4GALNT4 (UniProt Q76KP1)
# CCT2 = CCT2 (UniProt P78371)
# CCT4 = CCT4 (UniProt P50991)
# MEPE = MEPE (UniProt Q9NQ76)
# SF3B1 = SF3B1 (UniProt O75533)
# SMC4 = SMC4 (UniProt Q9NTJ3)
# SNU13 = SNU13 (UniProt P55769)
# TPPP3 = TPPP3 (UniProt Q9BW30)
# TRIM28 = TRIM28 (UniProt Q13263)
# XRCC5 = XRCC5 (UniProt P13010)
# UniProt P13010, sequence (P13010 whole entry): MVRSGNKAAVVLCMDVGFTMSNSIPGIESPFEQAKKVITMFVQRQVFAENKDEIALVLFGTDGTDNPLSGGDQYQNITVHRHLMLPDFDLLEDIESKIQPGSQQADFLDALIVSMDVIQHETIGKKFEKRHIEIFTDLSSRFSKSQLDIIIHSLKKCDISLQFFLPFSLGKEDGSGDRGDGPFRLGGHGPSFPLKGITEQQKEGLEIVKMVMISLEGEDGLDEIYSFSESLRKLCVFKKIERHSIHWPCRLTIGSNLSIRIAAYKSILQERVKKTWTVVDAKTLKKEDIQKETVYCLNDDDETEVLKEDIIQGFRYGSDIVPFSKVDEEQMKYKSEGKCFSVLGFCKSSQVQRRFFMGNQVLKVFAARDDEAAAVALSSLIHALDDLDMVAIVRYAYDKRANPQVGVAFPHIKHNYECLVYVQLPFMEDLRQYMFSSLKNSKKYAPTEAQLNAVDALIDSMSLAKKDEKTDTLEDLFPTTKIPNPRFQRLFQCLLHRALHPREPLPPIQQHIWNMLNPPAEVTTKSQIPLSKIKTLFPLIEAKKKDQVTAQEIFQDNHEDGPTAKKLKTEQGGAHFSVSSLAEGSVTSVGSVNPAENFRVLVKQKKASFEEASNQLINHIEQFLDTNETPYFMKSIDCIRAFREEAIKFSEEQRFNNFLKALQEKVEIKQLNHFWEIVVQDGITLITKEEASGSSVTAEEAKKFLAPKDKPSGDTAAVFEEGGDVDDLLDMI
# HTATSF1, sequence (O43719 whole entry): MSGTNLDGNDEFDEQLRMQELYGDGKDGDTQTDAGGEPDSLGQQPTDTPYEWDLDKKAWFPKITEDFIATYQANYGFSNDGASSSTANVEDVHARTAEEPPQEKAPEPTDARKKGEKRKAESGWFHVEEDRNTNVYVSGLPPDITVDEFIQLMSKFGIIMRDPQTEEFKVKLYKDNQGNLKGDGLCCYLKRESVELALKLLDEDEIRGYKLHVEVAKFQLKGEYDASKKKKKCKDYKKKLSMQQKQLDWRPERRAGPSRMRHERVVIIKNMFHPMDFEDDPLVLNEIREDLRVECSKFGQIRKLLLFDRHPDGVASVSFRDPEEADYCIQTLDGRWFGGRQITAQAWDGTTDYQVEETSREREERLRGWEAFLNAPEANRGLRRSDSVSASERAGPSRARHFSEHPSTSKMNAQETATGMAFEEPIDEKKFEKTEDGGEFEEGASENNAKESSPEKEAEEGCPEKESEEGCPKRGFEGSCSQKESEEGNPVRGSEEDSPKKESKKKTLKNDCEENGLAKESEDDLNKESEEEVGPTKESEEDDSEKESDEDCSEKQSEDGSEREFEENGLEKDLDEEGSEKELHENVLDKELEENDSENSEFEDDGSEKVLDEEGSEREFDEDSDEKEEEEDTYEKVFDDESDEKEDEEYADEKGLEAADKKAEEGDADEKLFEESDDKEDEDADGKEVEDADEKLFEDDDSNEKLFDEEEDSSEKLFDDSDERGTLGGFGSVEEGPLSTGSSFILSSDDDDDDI
# TCP1, sequence (P17987 whole entry): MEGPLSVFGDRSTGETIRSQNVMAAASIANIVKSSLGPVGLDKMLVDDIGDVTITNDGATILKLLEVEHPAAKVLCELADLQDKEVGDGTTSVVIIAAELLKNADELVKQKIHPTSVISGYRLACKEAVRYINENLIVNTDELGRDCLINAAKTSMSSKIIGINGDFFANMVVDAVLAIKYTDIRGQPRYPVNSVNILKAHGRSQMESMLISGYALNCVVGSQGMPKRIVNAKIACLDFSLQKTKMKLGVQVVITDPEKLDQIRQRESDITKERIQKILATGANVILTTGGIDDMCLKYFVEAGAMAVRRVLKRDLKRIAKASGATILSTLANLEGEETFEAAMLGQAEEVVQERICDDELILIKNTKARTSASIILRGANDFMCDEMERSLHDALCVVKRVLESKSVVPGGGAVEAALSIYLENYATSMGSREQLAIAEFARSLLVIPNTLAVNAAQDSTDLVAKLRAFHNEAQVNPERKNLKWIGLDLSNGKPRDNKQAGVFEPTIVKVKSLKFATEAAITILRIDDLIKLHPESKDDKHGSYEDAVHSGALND
# BCL9, sequence (O00512 whole entry): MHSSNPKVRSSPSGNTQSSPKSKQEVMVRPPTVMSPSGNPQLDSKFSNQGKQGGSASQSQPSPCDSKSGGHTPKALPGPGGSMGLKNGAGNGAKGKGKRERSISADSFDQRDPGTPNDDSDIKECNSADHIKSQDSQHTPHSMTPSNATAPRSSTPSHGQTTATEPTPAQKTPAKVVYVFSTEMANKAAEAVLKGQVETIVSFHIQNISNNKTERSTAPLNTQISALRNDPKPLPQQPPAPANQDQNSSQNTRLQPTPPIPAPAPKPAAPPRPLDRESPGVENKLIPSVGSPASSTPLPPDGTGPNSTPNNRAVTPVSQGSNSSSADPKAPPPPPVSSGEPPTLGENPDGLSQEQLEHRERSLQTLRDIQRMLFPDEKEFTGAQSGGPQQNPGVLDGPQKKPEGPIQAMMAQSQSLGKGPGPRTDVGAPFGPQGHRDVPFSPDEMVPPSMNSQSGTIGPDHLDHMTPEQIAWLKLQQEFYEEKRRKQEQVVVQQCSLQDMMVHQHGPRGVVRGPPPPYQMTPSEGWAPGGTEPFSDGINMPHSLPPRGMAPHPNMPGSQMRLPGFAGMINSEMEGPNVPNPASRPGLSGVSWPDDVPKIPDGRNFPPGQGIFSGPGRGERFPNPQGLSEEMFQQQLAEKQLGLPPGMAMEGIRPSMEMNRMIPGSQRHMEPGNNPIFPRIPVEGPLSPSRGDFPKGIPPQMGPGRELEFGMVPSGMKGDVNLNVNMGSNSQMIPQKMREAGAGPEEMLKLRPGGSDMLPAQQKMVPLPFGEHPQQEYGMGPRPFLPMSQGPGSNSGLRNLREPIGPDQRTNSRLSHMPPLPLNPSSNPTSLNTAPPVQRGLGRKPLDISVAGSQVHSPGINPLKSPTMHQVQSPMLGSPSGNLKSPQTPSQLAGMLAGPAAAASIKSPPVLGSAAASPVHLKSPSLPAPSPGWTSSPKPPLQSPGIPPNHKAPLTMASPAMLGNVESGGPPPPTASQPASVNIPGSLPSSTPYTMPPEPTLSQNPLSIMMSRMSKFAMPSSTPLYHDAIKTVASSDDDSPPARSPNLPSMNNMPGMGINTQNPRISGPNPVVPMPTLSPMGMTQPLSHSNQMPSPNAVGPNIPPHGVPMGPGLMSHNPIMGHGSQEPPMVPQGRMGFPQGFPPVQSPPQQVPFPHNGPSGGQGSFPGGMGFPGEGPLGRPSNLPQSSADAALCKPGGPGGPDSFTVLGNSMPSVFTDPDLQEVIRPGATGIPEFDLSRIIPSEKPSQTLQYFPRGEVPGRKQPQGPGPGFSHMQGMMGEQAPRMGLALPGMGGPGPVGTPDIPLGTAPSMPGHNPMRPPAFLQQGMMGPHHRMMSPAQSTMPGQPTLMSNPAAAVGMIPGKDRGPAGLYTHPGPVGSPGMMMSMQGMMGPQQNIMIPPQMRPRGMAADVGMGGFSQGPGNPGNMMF
# CLEC4F, sequence (Q8N1N0 whole entry): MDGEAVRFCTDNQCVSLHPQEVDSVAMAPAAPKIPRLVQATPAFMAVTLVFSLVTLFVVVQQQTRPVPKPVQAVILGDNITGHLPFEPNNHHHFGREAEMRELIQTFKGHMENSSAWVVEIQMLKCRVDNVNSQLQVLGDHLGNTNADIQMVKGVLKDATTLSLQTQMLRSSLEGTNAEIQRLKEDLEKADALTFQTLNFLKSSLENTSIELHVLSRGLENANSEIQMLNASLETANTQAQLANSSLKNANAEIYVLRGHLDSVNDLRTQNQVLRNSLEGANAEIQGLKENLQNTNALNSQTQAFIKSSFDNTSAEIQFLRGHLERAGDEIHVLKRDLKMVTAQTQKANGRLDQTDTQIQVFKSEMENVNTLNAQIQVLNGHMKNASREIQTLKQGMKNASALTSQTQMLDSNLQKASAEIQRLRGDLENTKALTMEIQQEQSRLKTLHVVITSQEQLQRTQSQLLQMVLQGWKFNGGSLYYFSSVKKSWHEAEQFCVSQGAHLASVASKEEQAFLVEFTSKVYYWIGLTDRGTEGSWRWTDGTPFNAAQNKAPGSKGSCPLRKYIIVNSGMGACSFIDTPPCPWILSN
# UniProt Q76KP1, sequence (Q76KP1 whole entry): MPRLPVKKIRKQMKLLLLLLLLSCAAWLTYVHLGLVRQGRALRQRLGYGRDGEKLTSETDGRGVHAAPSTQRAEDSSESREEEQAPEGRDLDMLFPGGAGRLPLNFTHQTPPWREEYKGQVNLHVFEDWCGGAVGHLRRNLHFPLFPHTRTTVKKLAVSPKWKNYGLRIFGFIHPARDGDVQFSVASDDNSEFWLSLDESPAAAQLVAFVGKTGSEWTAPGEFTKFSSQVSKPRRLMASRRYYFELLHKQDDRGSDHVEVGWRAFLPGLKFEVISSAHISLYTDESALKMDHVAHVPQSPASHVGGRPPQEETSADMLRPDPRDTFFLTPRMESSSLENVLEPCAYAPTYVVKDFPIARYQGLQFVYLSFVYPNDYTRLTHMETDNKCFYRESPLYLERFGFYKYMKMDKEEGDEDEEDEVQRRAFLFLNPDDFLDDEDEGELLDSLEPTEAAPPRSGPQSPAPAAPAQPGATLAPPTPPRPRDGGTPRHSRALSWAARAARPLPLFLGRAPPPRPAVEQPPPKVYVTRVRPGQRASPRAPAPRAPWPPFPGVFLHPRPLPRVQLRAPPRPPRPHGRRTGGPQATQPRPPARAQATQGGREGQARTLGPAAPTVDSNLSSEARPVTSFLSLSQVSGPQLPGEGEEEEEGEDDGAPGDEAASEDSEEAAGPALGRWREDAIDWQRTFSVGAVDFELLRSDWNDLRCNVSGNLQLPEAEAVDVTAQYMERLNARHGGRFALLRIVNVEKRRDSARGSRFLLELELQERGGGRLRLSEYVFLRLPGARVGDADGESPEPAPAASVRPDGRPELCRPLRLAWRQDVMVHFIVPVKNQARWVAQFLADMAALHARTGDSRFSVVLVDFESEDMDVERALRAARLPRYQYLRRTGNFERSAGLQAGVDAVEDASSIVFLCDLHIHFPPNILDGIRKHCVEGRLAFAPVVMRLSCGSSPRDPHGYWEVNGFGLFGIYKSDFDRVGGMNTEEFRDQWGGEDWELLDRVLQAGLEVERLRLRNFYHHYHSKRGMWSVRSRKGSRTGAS
substance,measurement,setting,value
"CLEC4F, Q8N1N0",cross-linked residues,AIF1L,K474 - K129
"EPRS1, P07814",cross-linked residues,B4GALNT4,K300 - K232
"CCT4, P50991",cross-linked residues,CCT2,K21 - K522
"TCP1, P17987",cross-linked residues,CCT4,K126 - K55
"EPHX2, P34913",cross-linked residues,MEPE,K55 - K369
"HTATSF1, O43719",cross-linked residues,SF3B1,K297 - K333
"SMC2, O95347",cross-linked residues,SMC4,K580 - K731
"NOP56, O00567",cross-linked residues,SNU13,K396 - K86
"VIM, P08670",cross-linked residues,TPPP3,K223 - K48
"BCL9, O00512",cross-linked residues,TRIM28,K1244 - K289
"XRCC6, P12956",cross-linked residues,XRCC5,K317 - K282
